Dicer inh – inhibitors of Dicer pre-microRNA processing, primary screen, biochemical, cat-ELCCA, chemiluminescence; z-score at 25 µM; cat-ELCCA pre-miR-21 Dicer processing; hits give high values; hit rate 6% among 47,000; Endoribonuclease Dicer (Homo sapiens), Q9UPY3; in the data active = z-score above about 3, passing the limit was not always enough;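 note: plate controls were vehicle for no effect and no enzyme for full effect; higher signal means more uncleaved substrate so more Dicer inhibition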
* hit, by the source's call. Only a selection was taken, and hits are over-represented in it overall.

SMILES	Dicer inh
CCOC(=O)C(NC(C)=O)(Nc1ccccc1F)C(F)(F)F (configuration not stated)	-1.9
NNC(=O)Cn1nnc(-c2ccccc2C(F)(F)F)n1	0.88
CCOc1ccc(C2c3c(oc4ccccc4c3=O)C(=O)N2c2nc(C)c(C)s2)cc1 (configuration not stated)	0.15
O=C(Nc1ccc2n[nH]nc2c1)c1sc2ccccc2c1Cl	-0.23
COc1ccc(-c2noc(COc3ccc(Br)cc3)n2)cc1	4.1*
CC(=O)c1ccccc1C(=O)c1ccc(C(C)(C)C)cc1	-0.54
FC(F)(F)c1cccc(Oc2ccc3nnc(-c4ccccc4)n3n2)c1	0.28
COc1ccc(-c2c(C(F)(F)F)oc3cc(O)cc(O)c3c2=O)cc1	5.3*
COc1ccc(-n2ncc(C(=O)NCc3c(Cl)cccc3Sc3ccc(Cl)cc3)c2C)cc1	-1.4
S=C(N/N=C/c1cccnc1)NC1CC2CC1C1C=CCC21 (configuration not stated)	0.65
Cc1ccc(C(=O)CC2(O)C(=O)Nc3ccccc32)cc1 (configuration not stated)	-0.4
CC(=O)OC[C@H](OC(C)=O)[C@H](OC(C)=O)C12COC(=O)C(N1C(C)=O)C(C)(C)S2 (some centres not stated)	-1.1
Cn1c(=O)n(CC(=O)O)c(=O)c2c1nc1n2CCCN1c1ccc(F)cc1	0.5
Cc1cc(NS(=O)(=O)c2ccc(NS(=O)(=O)c3cc(C)c(Cl)cc3Cl)cc2)no1	-0.3
COCCNS(=O)(=O)c1ccc(OC)c(-c2nnc3c4ccccc4c(C)nn23)c1	-1.9
Nc1nnc(Sc2nc3c(Cl)cc(Cl)cc3s2)s1	-4.2
Cc1cc2nc(-c3cc4cc(Cl)cc(Cl)c4oc3=O)[nH]c2cc1C	4.7*
O=C1CN(C(=O)OCc2ccccc2)CCN1	0.57
CCCCC(CC)C(=O)Nc1nc2ccc(S(C)(=O)=O)cc2s1 (configuration not stated)	4.8*
COc1cc(C2C(C(=O)c3cc4ccccc4o3)=C(O)C(=O)N2CCN(C)C)ccc1O (configuration not stated)	0.11
Cc1oc2cc(O)ccc2c(=O)c1Oc1ccc(Cl)cc1	0.45
COc1cccc(C=Nc2ccc(S(=O)(=O)/N=C(N)/N=C/c3cccc(OC)c3O)cc2)c1O	-0.79
N/C(=N\C(=O)N1CCOCC1)c1ccccc1	-0.12
O=C(CCc1ccccc1)N1CCC(c2ccccc2)C1 (configuration not stated)	-1.4
Cc1nnc2n1NC(c1ccc(Cl)cc1)C(C(=O)Nc1ccc(Br)cc1)S2 (configuration not stated)	-0.11
SMILES	Dicer inh
Fc1cc(Br)c(-n2cccc2)c(Br)c1Cl	0.11
Cc1c2c(=O)n(-c3ccccc3)[nH]c2cc(=O)n1CCc1c[nH]c2ccccc12	3*
C/C(Nc1ccc(F)cc1)=C1/CCOC1=O	3.2*
CCOC(=O)N/N=C/c1ccc(OC)c(Br)c1	-1.3
COC(=O)C1=C(C)NC2=C(C(=O)CC(c3ccc(OC)c(OC)c3)C2)C1c1ccccc1OC(C)C (configuration not stated)	1.3
COCCN1C(=O)c2oc3ccccc3c(=O)c2C1c1ccc(SC)cc1 (configuration not stated)	-0.56
COC(=O)C1=C(C(=O)OC)SC(=C2C(=S)C(C)(C)N(C(=O)C(C)C)c3cc(C)ccc32)S1	2.2
Cc1ccc(Cn2nc(C)c(NC(=O)c3cc4n(n3)C(C(F)(F)F)CC(c3ccco3)N4)c2C)cc1 (configuration not stated)	0.4
Cn1cc(Cl)c(C(=O)NC2CCCCC2)n1	2.4
CCOC(=O)/C(C#N)=C/Nc1ncc(C(F)(F)F)cc1Cl	-0.96
CCOC(=O)c1ccc(N2C(=O)C3Sc4[nH]c(=O)sc4C(c4ccc(OC)cc4)C3C2=O)cc1 (configuration not stated)	-2
CC1CC(=O)c2cnn(-c3nc4ccccc4s3)c2C1 (configuration not stated)	3*
c1cc(CNc2ccc3c(c2)OCO3)ccn1	1.7
CN(C)c1ccnc2sc3c(N(CCO)CCO)ncnc3c12	3.3*
Cc1cc(S(=O)(=O)NN)c(Cl)cc1Cl	-0.2
Cc1onc(-c2ccccc2)c1C(=O)NNC(=O)c1ccc(-n2c(C)ccc2C)cc1	3.1*
COc1ccc(OC)c(S(=O)(=O)N2CCN(C)CC2)c1	-1.2
Cc1ccc2oc(-c3cccc(N)c3C)nc2c1	2.1
Clc1ccc(CSc2nnc(SCc3ccc(Cl)cc3)s2)cc1	0.51
Cn1c(CNc2nc3ccccc3n2CCN2CCCCC2)nc2ccccc21	-0.42
CC1=NN(c2ccc(C(=O)O)cc2)C(=O)C1	-2.2
C#CCSc1nnnn1-c1ccc(C)cc1C	-0.94
Cc1csc2ncnc(N3CCN(S(=O)(=O)c4ccc(Cl)cc4)CC3)c12	0.31
O=C(O)CSc1nnc(-c2cccc(Cl)c2)o1	0.44
COc1ccc(C2CC(=O)C3=C(C2)Nc2ccccc2NC3c2ccc(OC(C)=O)c(OC)c2)cc1 (configuration not stated)	1.6
SMILES	Dicer inh
COC(=O)c1ccsc1NC(=O)CN1CCN(S(=O)(=O)c2ccc(Cl)cc2)CC1	3*
CCc1ccc2oc3nc(N)c(C#N)cc3c(=O)c2c1	-0.94
COc1ccccc1-c1n[nH]c(=S)o1	3.7*
O=C1C=C(Nc2ccccc2)CC(c2ccc(Cl)cc2)C1 (configuration not stated)	0.3
COc1ccc(C2CC(=O)C3=C(C2)NC(C)=C(C(=O)OC(C)C)C3c2ccccc2C)cc1OC (configuration not stated)	-0.01
CCOC(=O)c1sc(N2C(=O)c3oc4ccccc4c(=O)c3C2c2cccc(OCC)c2)nc1C (configuration not stated)	0.16
N#C/C(=C\c1ccc(-c2cc(C(F)(F)F)cc(C(F)(F)F)c2)o1)C(=O)NCCc1c[nH]c2ccccc12	-0.31
COC(=O)C1CCN(C(=O)C2c3ccccc3Oc3ccccc32)CC1	5*
C/C(=N\NC(=O)/C=C/C(=O)O)c1ccc([N+](=O)[O-])cc1	0.71
O=C(Nc1ccccc1)c1cc2ccccc2o1	0.54
COc1ccccc1N1CCN(C2CCN(S(=O)(=O)c3ccc(Cl)cc3)CC2)CC1	3.6*
Cc1cc(C)n(-c2ccccc2)c2nn(-c3ccccc3)c(=O)c1-2	-0.91
Nc1ccc(-c2nc3ccccc3o2)c(O)c1	0.14
CCCOC(=O)C1=C(C)NC2=C(C(=O)CC(c3ccccc3)C2)C1c1ccc(C)cc1 (configuration not stated)	1.1
COC(=O)c1cc(S(=O)(=O)C(C)C)c(S(C)(=O)=O)s1	-0.98
O=C(O)[C@H]1CCCCN1C(=O)OCC1c2ccccc2-c2ccccc21	1.1
Cc1ccc2nc(NCCO)[nH]c2c1	1.3
N#C/C(=C\c1cccs1)c1csc2ccc(Cl)cc12	-2.1
Cc1ccc(S(=O)(=O)NCC(Sc2nnc3nc(C)cc(C)n23)c2ccccc2)cc1 (configuration not stated)	3.5*
CSc1nc(N)n2nc(C3CC3)cc2n1	-2.2
O=C(Nc1ccc2oc(-c3ccccc3F)nc2c1)c1ccc([N+](=O)[O-])o1	32
COCCCN1C(=O)C(=O)/C(=C(\O)c2ccc(OC)cc2)C12C(=O)N(C)c1ccccc12 (configuration not stated)	2.6
